Anthrax LF prot – inhibitors of Bacillus anthracis lethal factor protease; multiplex microsphere protease cleavage assay, LF; inhibition, % at 10 µM; actives 0.12% (n = 360,000)
Bead autofluor – counter-screen for toxin protease inhibitors: compound fluorescence; compound autofluorescence counterscreen, microsphere flow cytometry; active compounds read high; fluorescence intensity (no concentration beside the values); actives 3.1% (n = 360,000); AID 624483; in the data active = fluorescence intensity above about 16000; inconclusive = no clear call, values can overlap the other calls
FBA Mtb inh – Mtb fructose-bisphosphate aldolase inhibition | P9WQA3 | purified M. tuberculosis FBA, fluorescence read-out | inhibition, % at 1 µM | actives 2.3% (n = 360,000); in the data active = inhibition above about 27%
Target sequence (P9WQA3 whole entry, looked up): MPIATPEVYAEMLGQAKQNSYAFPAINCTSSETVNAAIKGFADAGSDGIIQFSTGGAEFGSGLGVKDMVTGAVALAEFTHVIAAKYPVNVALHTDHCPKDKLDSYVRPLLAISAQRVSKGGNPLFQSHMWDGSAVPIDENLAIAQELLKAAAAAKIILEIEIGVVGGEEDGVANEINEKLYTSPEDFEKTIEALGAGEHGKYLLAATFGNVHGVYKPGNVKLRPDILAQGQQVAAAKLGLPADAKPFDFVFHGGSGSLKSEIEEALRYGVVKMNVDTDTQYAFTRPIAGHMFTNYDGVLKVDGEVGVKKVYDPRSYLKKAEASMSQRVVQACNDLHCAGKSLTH
BoNT-A LC inh2 – BoNT A light chain protease inhibition; multiplex microsphere protease substrate cleavage, flow cytometry; inhibition, % at 10 µM; actives 0.17% (n = 360,000)
GDH-TPI inh – counter-screen for M. tuberculosis FBA inhibitors: GDH-TPI coupled enzymes; GDH-TPI coupled enzyme counterscreen, NADH absorbance; inhibition, % at 4.8 µM; actives 1.2% (n = 360,000); AID 588335; in the data active = inhibition above about 30%
BoNT-F LC inh – BoNT F light chain protease inhibition; Multiplex microsphere protease cleavage assay, flow cytometry; inhibition, % at 10 µM; actives 0.22% (n = 360,000); in the data active = inhibition above about 35%, passing the limit was not always enough; inconclusive = no clear call, values can overlap the other calls
Hits are given with their value; 0 = inactive; ? = inconclusive; - = no result shown; + = active, no number. Only some compounds are listed: those with a hit (about 6.6% of all), similar ones and a draw of the others. Rule as the data show it, unless noted: active = inhibition above about 30%; inconclusive = no clear call, values can overlap the other calls; inactive = below that.

SMILES | Anthrax LF prot | Bead autofluor | FBA Mtb inh | BoNT-A LC inh2 | GDH-TPI inh | BoNT-F LC inh
CCCC(=O)Nc1ccc2oc(-c3ccc(OC)c(Br)c3)nc2c1 | 0 | 21634 | 125.1 | 0 | 0 | 0
CCOC(=O)[C@]12CCC=C1N(CCC1=CCCCC1)C(=O)[C@H](CC(=O)NCc1cccs1)C2 | 0 | 0 | - | 0 | - | 0
O=c1c2ccc(Cl)cc2[nH]c(=S)n1Cc1cccnc1 | 0 | 21022 | 0 | 0 | 0 | 0
CCn1c(=O)c(C(=O)Nc2ccccc2C)c(O)c2ccccc21 | 0 | 22484 | 0 | ? | 0 | 0
CCOC(=O)c1c(-c2ccccc2)oc2ccc(O)c(CN3CCCC3)c12 | 0 | 17165 | 0 | 0 | 0 | 0
COc1ccc(CNC(=O)C(c2ccc(C)o2)N(C(=O)c2csnn2)c2ccc(C(C)C)cc2)cc1 (stereo unspecified) | 0 | 0 | 0 | 0 | 0 | 0
N#CC(C#N)=C1C=C2C=C(N3CCCCCC3)CCC2CC1 (stereo unspecified) | 84 | 97979 | 0 | 48 | 0 | 177
COCCNC(=O)COC(=O)/C=C/c1cnc2ccccc2n1 | 0 | 17342 | 0 | 0 | 0 | 0
Nc1ccn([C@@H]2O[C@H](CNC(=O)[C@@H](Cc3cn(COCc4ccccc4)cn3)NC=O)[C@@H](O)[C@H]2O)c(=O)n1 | 0 | 0 | 0 | 0 | 0 | 0
Cc1cccc(/N=C/c2c(O)[nH]c3ccccc23)n1 | 0 | 0 | 0 | 0 | 45.0 | 0
O=C1c2ccccc2C(=O)N1CCSc1ccccc1 | ? | ? | 0 | ? | 0 | 0
CCOn1c(-n2nc(C)cc2C)nc2ccccc2c1=O | 0 | 20487 | 0 | 0 | 0 | 0
COc1ccc(Cl)cc1C(=O)NNC(=O)c1csc(N2CCOCC2)n1 | 0 | 0 | 0 | 0 | 0 | ?
COc1ccc(-c2nc3ccc(C)cn3c2CC2CCCCC2)cc1OC | 0 | 0 | 0 | 0 | - | 0
N#C/C(=C(\O)c1cc(Cl)sc1Cl)c1nc2ccccc2[nH]1 | 0 | 0 | 0 | 0 | 39 | 0
CC(C)(O)P(C)(=O)c1ccccc1 (stereo unspecified) | 0 | 0 | 0 | 0 | 0 | 0
COc1cccc(-c2cc(C(=O)N3CCCc4ccccc43)no2)c1 | 0 | 0 | 0 | 0 | 0 | 0
COC(=O)C1=CN(c2cc(C)cc(C)c2)C=C(C(=O)OC)C1c1cccc(F)c1 | 0 | 0 | 0 | 0 | 0 | 0
Cc1ccc(SCC(=O)NC(C)(C)C)cc1 | 0 | 0 | 0 | 0 | 0 | 0
Cc1cc(NC(=O)CSc2cn(C)c3ccccc23)no1 | 0 | 0 | 0 | 0 | 0 | 0
CCOc1ccccc1-n1c(=S)sc2c(=O)n(-c3ccc(C)cc3)c(=S)[nH]c21 | 0 | 0 | 0 | 0 | 0 | 0
CCCCC(NC(=O)COc1cc2c(c3oc(=O)cc(C)c13)CCC(C)(C)O2)C(=O)O (stereo unspecified) | 0 | 0 | + | 0 | 0 | 0
N[C@@H](Cc1c[nH]c2ccccc12)c1nnc(SCc2ccccc2F)o1 | 0 | 22370 | 0 | 0 | 0 | 0
O=[N+]([O-])c1ccccc1OCCCN1CCOCC1 | 0 | 23944 | 0 | 0 | 0 | 0
CCn1c(CCc2ccccc2)nnc1SCC(N)=O | 0 | 0 | 0 | 0 | 0 | 37
SMILES | Anthrax LF prot | Bead autofluor | FBA Mtb inh | BoNT-A LC inh2 | GDH-TPI inh | BoNT-F LC inh
COCCn1c(SCC#N)nnc1-c1ccccc1 | 0 | 0 | 0 | 0 | 0 | 0
CCOc1ccc(NC(=S)N(C)C)cc1 | 0 | 0 | 0 | 0 | 0 | 0
COC(=O)c1cccc(CC2(C)C(=O)Nc3ccc(OC(F)(F)F)cc32)c1 (stereo unspecified) | 0 | 0 | 0 | 0 | 0 | 0
CCSc1nnc(NC(=O)C(C)(C(F)(F)F)C(F)(F)F)s1 | 0 | 16389 | 0 | 0 | 0 | 0
CCOC(=O)[C@@H]1[C@H]2COc3ccc(Br)cc3[C@@H]2N2C(=O)N(c3ccc(Cl)cc3)C(=O)[C@]12C | 0 | 0 | 0 | 0 | 0 | 0
COc1cc(OC)cc(-c2sc3ccc(OC)cc3c2C#CCO)c1 | 0 | 0 | 0 | 0 | 0 | 0
Cc1nc(-n2nnc3ccccc32)c2c3c(sc2n1)CCCC3 | 0 | 0 | 0 | 0 | 0 | 0
c1cncc(Nc2c3ccccc3nc3ccccc23)c1 | 0 | 0 | 40.2 | 0 | 0 | 0
COc1ccc(NCc2nnc(SCc3ccc(Cl)cc3)n2-c2ccccc2)cc1 | 0 | 0 | 0 | 0 | 0 | 0
Cc1cc(-c2csc3nc[nH]c(=S)c23)cc(C)c1C | 0 | 0 | 0 | 0 | 40 | 0
O=C(c1cc2c(ccc3ccccc32)oc1=O)N1CCCC1 | 0 | 0 | 166.0 | 0 | 0 | 0
CS(=O)(=O)N1CCC(C(=O)Nc2cccc(F)c2)CC1 | 0 | 0 | 0 | 0 | 0 | 39
O=[N+]([O-])c1cc(/C=N/O)ccc1SCc1ccccc1 | 0 | 22700 | 0 | ? | 0 | 0

Source: PubChem
